# High-throughput results as filed in PubChem BioAssay.
# MITF TRPM1 inh: inhibitors of MITF-dependent TRPM1 promoter reporter, primary screen, cell-based, SK-MEL-5, single point, luciferase | SK-MEL-5 TRPM1 promoter luciferase, 24 h | inhibition, % at 12.5 µM | hit rate 0.83% among 330,000;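 active = mean inhibition across replicates of 60% or more, whatever share of single replicates reaches that level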
# CF NFkB inh: inhibitors of PAF-induced NF-kB signaling, primary screen, cell-based, GFP fluorescence, uHTS | inhibition, % at 5 µM | hit rate 0.86% among 360,000 | AID 588850, 2011 | KKLEB NF-kB-GFP reporter, GFP fluorescence overnight;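 active = at least 50% inhibition at 5 µM, scaled per plate between neutral and stimulator controls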;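 also: PAF is a Pseudomonas aeruginosa culture filtrate used as stimulus; plate controls were PAF-stimulated DMSO wells for no effect and unstimulated DMSO wells for full effect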
# Peg3 promoter: Peg3 promoter-driven luciferase inhibitors, primary screen, cell-based, HeLa, luciferase luminescence. HeLa PEG-Prom luciferase reporter, overnight. inhibition, % at 20 µM. hit rate 1.7% among 360,000. AID 588405, 2011;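 active = inhibition of at least 50% at 20 µM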
# B2AR ag: beta2AR agonists driving receptor internalization, primary screen, cell-based, FAP fluorogen, flow cytometry. Beta-2 adrenergic receptor (Homo sapiens), P07550. Am2.2-beta2AR cells. response, % (concentration not given with the values). hit rate 0.43% among 340,000. AID 504454, 2011;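 active = response above a set limit, near 3 SD of response in nonfluorescent compounds, cut at about 42% in these data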
# Target sequence (P07550 whole entry, looked up): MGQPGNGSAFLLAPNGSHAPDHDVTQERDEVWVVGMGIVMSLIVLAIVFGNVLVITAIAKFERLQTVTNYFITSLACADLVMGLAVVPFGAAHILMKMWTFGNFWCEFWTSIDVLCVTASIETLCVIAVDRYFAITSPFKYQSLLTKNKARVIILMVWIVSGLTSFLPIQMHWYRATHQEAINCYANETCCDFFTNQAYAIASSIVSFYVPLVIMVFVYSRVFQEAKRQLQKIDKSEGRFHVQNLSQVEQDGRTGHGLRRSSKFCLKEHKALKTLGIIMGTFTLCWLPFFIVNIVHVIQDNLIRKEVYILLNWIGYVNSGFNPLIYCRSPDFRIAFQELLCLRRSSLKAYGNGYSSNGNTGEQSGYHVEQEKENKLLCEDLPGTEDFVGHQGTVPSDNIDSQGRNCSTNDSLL
# KKLEB cytotox: cytotoxicity in KKLEB CF airway cells, primary screen, cytotoxicity control for CF NF-kB inhibitor project, cell-based, uHTS, fluorescence assay plates | activity change (cytotoxicity), % at 5 µM | KKLEB CF airway cells viability, ATPlite luminescence, overnight; hits give low values; cells stimulated with P. aeruginosa culture filtrate | hit rate 0.36% among 360,000;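 active = corrected activity change at or below -50% at 5 µM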
# HIF-2a inh: HIF-2a reporter inhibitors, primary screen, luminescence, 786-0 RCC cells; inhibition, % at 18.8 µM; 786-0 RCC cells HIF-2a reporter, luciferase luminescence, overnight; AID 624352, 2012; hit rate 0.72% among 360,000;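 active = inhibition of the luminescence signal of 40% or more relative to plate controls, in a single-dose primary screen at 18.75 µM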
# B2AR ag CP1: beta2AR agonists via receptor internalization, confirmation, cell-based, FAP fluorogen, flow cytometry, single point, cherry pick 1 | Am2.2-beta2AR cells, FAP surface receptor; hits give low values | percent response (surface receptor), % at 10 µM | shares compounds with B2AR ag | hit rate 25% among 1,100;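 active = surface receptor percent response at or below 58%, roughly 3 SD from nonfluorescent compounds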
# FAP fluor counter: counter-screen for beta-2AR agonists: fluorescence in Am2.2 cells; FAP fluorogen flow cytometry, fluorescence counterscreen; hits give low values; shares compounds with B2AR ag; 1,100 tested, under 10 active; calls only at 10 µM;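 active = percent response below a set limit in fluorescence channel 1 and below 50% in channel 8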
# * hit, by the source's call; i = inactive; . = no result given. This is a sample that favours compounds with a hit; in the whole collection about 2.8% have one here.
SMILES,MITF TRPM1 inh,CF NFkB inh,Peg3 promoter,B2AR ag,KKLEB cytotox,HIF-2a inh,B2AR ag CP1,FAP fluor counter
COc1ccc2nc(-c3cccc(N)c3)[nH]c2c1,-59,-20,-124,3,2,-59,.,.
CCN(C)C1CN(Cc2cn(Cc3ccccc3)nn2)S(=O)(=O)C1 (stereo not drawn),.,.,.,.,.,1,.,.
Cn1c(=O)n(C)c2cc([N+](=O)[O-])c(N3CCN(S(=O)(=O)c4ccc(C(C)(C)C)cc4)CC3)cc21,-3,-6,-6,48*,12,-9,107,i
Cc1cc(C(=O)N2CCCC(C)(C(=O)NS(=O)(=O)C3CC3)C2)n(C(C)(C)C)n1 (stereo not drawn),.,4,0,.,0,8,.,.
CN(C)c1nc(SCc2ccccc2Cl)nc2c1CCCC2,-4,14,12,43*,-2,20,131,i
COc1ccc2cc3cc(C(=O)NCCN4CCN(c5ccccc5F)CC4)oc3nc2c1,45,-9,44,16,-9,-2,.,.
O=C(Nc1cccc(-c2nc3cccnc3s2)c1)C1c2ccccc2Oc2ccccc21,6,7,-12,74*,-6,-27,44*,i
CC(Sc1nc(-c2ccccc2)cc(C(F)(F)F)n1)C(=O)N1CCOCC1 (stereo not drawn),-9,0,14,91*,-2,11,14*,i
C[C@H](O)[C@@H]1CN2CCc3c([nH]c4ccccc34)[C@@H]2C[C@@H]1N(C)C(=O)c1ccco1,.,-18,14,.,-5,-8,.,.
COc1ccc(C(CCNCc2ccccc2)c2ccc(F)cc2)cc1 (stereo not drawn),10,-4,37,16,-8,1,85,i
O=C(c1ccc(OC2CCN(Cc3ccc(C(F)(F)F)cc3)CC2)cc1)N1CCCCC1,3,8,27,62*,-6,29,8.5*,i
O=C(c1ccc(-c2nnc(Nc3ccccc3)c3ccccc23)cc1)N1C[C@H]2C[C@H](C1)c1cccc(=O)n1C2,-11,-1,8,7,-3,16,79,i
CNC(=S)N/N=C(\C)c1ccc(Cl)s1,-18,-6,-9,-3,-4,-14,103,i
COc1ccc(-c2cc(C(F)(F)F)n3nc(C(=O)O)cc3n2)cc1OC,9,10,-3,52*,-5,11,99,i
Cc1ccc(C)c(S(=O)(=O)N2CCN(C(=O)C3CCN(C(=O)c4ccc(F)cc4)CC3)CC2)c1,9,16,19,60*,-27,16,111,i
CCOC(=O)/C(C#N)=C/c1c[nH]c2ccccc12,-4,-18,-180,-12,-3,-148,.,.
CCCc1nc2ccc(Cl)cn2c1Cc1ccccc1OC,.,6,-3,.,2,-27,.,.
Cc1ncc(CN2CCCC(C(=O)Nc3ccc(-c4cccc(F)c4)cc3)C2)cn1 (stereo not drawn),9,13,5,91*,-16,1,21*,i
COc1ccc(CNCCC(c2ccc(F)cc2)c2ccc(OC)cc2)cc1 (stereo not drawn),64*,10,76*,35,-7,3,88,i
CCC(=O)N(C)C[C@H]1Oc2cc(-c3cccnc3)ccc2S(=O)(=O)N([C@H](C)CO)C[C@H]1C,.,-4,5,.,10,0,.,.
CC(C)(C)OC(=O)N1CCN(C(=O)c2ncn3c2c(=O)[nH]c2ccccc23)CC1,.,-4,6,.,3,-3,.,.
CCN(Cc1ccccc1)S(=O)(=O)c1cc(C(=O)NC(C)C2CC3CCC2C3)ccc1OC (stereo not drawn),12,6,20,49*,6,27,52*,i
COc1ccc(-c2cnc(N)nc2-c2ccc(OCc3ccccc3)cc2O)cc1,2,27,0,2,-7,10,.,.
CCCCCC1CCC(c2n[nH]c(=S)n2C)CC1 (stereo not drawn),-6,-5,-12,-4,6,7,110,i
CC1(C)N=C(N)N=C(N)N1c1ccc(CCCCc2ccccc2)cc1,.,-7,24,.,-18,30,.,.
SMILES,MITF TRPM1 inh,CF NFkB inh,Peg3 promoter,B2AR ag,KKLEB cytotox,HIF-2a inh,B2AR ag CP1,FAP fluor counter
Cc1ccc(OCc2cc(C(=O)NCc3ccc(OC(F)(F)F)cc3)no2)cn1,2,-13,-61,52*,-2,-32,40*,i
Cc1cc(S(=O)(=O)N2CCCCC2)ccc1OCC(=O)Nc1ccccc1,7,14,27,10,-7,10,102,i
CN(CC(=O)N1CCN(c2ccccn2)CC1)S(=O)(=O)c1ccc(Cl)cc1,9,6,16,110*,-4,10,33*,i
Cc1cccc(C)c1NC(=O)C1(C)CN(S(C)(=O)=O)CC(=O)N1Cc1cccs1 (stereo not drawn),.,.,.,.,.,-6,.,.
O=[N+]([O-])c1ccc(C2CN=C(Nc3ccccc3)S2)cc1 (stereo not drawn),-23,-8,-82,14,8,-130,.,.
Cc1ccc(SCC(=O)Nc2ccc(-c3nnc(-c4ccco4)o3)cc2)cc1,-11,2,-32,82*,-1,-128,34*,i
Cc1[nH]c2ccccc2c1/C=N/Nc1nc(Nc2ccccc2)nc(N2CCOCC2)n1,-65,19,-12,16,-32,-124,.,.
O=C(CN1C(=O)/C(=C\C=C\c2ccccc2)SC1=S)Nc1ccc(F)cc1,-1,-5,-8,-10,-35,6,.,.
CSc1ncnc2c1ncn2CCCN1CCN(Cc2cccc3ccccc23)CC1,.,-3,5,.,7,-1,.,.
Cc1cc(S(=O)(=O)N2CCOCC2)ccc1OCC(=O)Nc1ccc(Br)cc1F,4,4,0,1,2,-4,108,i
CC(=O)c1cccc(NC(=O)C(Sc2ncnc3ccccc23)c2ccccc2)c1 (stereo not drawn),5,6,-48,-16,-12,-13,.,.
COc1ccc(Nc2cc(C(=O)NCCCN3CCN(C)CC3)c3ccccc3n2)cc1,-3,-5,-11,47*,-9,-6,86,i
